Bioassay records (PubChem BioAssay)
Pf growth 96h – P. falciparum growth inhibition at 96 hours. P. falciparum luciferase reporter growth, 96 h. Potency, µM (doses to about 28.7 µM), for inactives: at the top dose activity change, negative = inhibition, hits mostly inhibitors. hit rate 6.9% among 320,000. AID 504834; further: potency means the concentration at half of the fitted maximal effect; on the % scale 0 is the no-effect control and ±100 the full control effect
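Infected RBCs, 2% Hct / 0.05% parasitemia final; luciferase-reporter P. falciparum; cpd 96 h, 37 C, 5% CO2; luciferase detection reagent; luminescence.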
Giardia FBPA inh – Giardia lamblia aldolase inhibition | A8B2U2 | purified Giardia FBPA | Potency, µM (titrated, usually from 59.6 µM), without a hit: at the highest dose activity, negative = inhibition, usual class: inhibitors | hit rate 0.71% among 290,000 | AID 2451; further: potency means the concentration at half of the fitted maximal effect; on the % scale 0 is the no-effect control and ±100 the full control effect; nearly all actives have a fitted effect of over 55% in size
Target sequence (A8B2U2 whole entry, looked up): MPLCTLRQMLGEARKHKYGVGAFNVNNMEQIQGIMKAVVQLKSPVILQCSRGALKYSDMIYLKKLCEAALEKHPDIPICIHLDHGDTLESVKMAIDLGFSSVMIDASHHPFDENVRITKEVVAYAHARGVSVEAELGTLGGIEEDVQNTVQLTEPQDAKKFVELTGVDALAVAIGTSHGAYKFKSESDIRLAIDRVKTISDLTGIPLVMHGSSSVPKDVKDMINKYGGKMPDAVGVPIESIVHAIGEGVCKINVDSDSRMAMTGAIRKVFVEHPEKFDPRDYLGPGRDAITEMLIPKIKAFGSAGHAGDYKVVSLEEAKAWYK
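40 nM FBPA preincubated 10 min at RT with compound (up to 57.5 uM final), then substrate plus GAPDH/TPI/NAD/arsenate coupling and diaphorase/resazurin added. Fluorescence read after 20 min at RT, 525/598 nm.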
CHX counter – affects cycloheximide protein synthesis inhibition readout, counter-screen | cell reporter, cycloheximide protein synthesis inhibition counterscreen | hit rate 12% among 300,000 | max response, % | AID 2314; in the data active means max response mostly above about 13%, no sharp cut-off; inactive means mostly below about 14%; further: read at 38.3 µM for the half of the compounds with a filed dose; 0% is about no effect
Shiga inhibitor – inhibitors of Shiga toxin in Vero cells; Vero cells, Shiga toxin protein synthesis inhibition reporter; inhibition, % at 38.7 µM; hit rate 9.2% among 290,000; in the data active means inhibition mostly above about 28%, no sharp cut-off; inactive means mostly below about 43%; further: 0% is about no effect
NS1 function inh – influenza NS1 inhibition. Potency, µM (titrated, usually from 46.1 µM), for the others: top-dose activity, positive = more growth. hit rate 0.4% among 270,000; calls by dose curve; further: potency means the concentration at half of the fitted maximal effect; actives are rising curves; nearly all actives have a fitted effect of over 50% in size
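Recovery from NS1-induced slow growth read by OD600 in budding yeast switched to galactose assay medium (pH 6.0, -URA) at 1:100 dilution. Compound 23 nl per well; the matching strain lacking NS1 serves as control.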
Pf growth 48h – inhibits P. falciparum growth in the first generation, 48 h; Potency, µM (series often up to 28.7 µM), inactives show at the top dose activity change, negative = inhibition, actives largely listed as inhibitors; hit rate 5.9% among 310,000; P. falciparum luciferase growth in erythrocytes, 48 h; further: potency means the concentration at half of the fitted maximal effect; on the % scale 0 is the no-effect control and ±100 the full control effect
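Luciferase-expressing P. falciparum in infected erythrocytes (2% hematocrit, 0.1% parasitemia final) in RPMI 1640/0.5% Albumax were exposed to compound for 48 hours at 37 C, 5% CO2; growth read as luminescence.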
An asterisk follows results filed as active; [ ] = another dose, or the depositor's remark. Most compounds without a hit are left out; they make up all but 21% or so of the library. Unless noted, the call rests on the fitted dose curve; in most records, active means well fitted curve in the direction sought with a large enough effect; inconclusive means small, poorly fitted or top-dose-only effect, or another doubt; inactive means no such curve, though single readings can be large; an effect the other way counts as inactive or inconclusive.

Screening c1ccc2cc(NCNc3ccc4ccccc4c3)ccc2c1 returned NS1 function inh -40%.
Screening CC(C(=O)Nc1ccc(OCc2ccccc2)cc1)N1CCCC1 (stereo not given) returned Pf growth 96h 0%, Giardia FBPA inh -2%, CHX counter 28*, Shiga inhibitor 33* and Pf growth 48h 76%.
`COc1ccccc1N(C(=O)c1cncc(Br)c1)c1nc(-c2ccc(C)cc2)cs1` gave Pf growth 96h 7.4µM*, Giardia FBPA inh -6%, CHX counter 6, Shiga inhibitor -1, NS1 function inh 25% and Pf growth 48h inconclusive.
O=C1c2ccccc2C(O)N1Cc1cccs1 (stereo not given) was read as Pf growth 96h 43%, Giardia FBPA inh 0%, CHX counter 0, Shiga inhibitor 14, NS1 function inh 2% and Pf growth 48h 0%.
Screening CCOC(=O)C(NC(=O)c1ccccc1Cl)(Nc1ccc(C)c(C)c1)C(F)(F)F (stereo not given) returned Pf growth 96h 2%, Giardia FBPA inh 0%, CHX counter 7, Shiga inhibitor 24, NS1 function inh 4% and Pf growth 48h inconclusive.
`C=CCOc1c(Cl)cc(CNc2ccc(C)c(Cl)c2)cc1OC` gave Pf growth 96h inconclusive, Giardia FBPA inh -4%, CHX counter -3, Shiga inhibitor -10 and NS1 function inh 0%.
Screening CCOC(=O)N1CCN(C(=O)/C=C/c2ccc(OC)cc2)CC1 returned Pf growth 96h 42%, Giardia FBPA inh -8%, CHX counter 10, Shiga inhibitor -2, NS1 function inh 6% and Pf growth 48h 42%.
Screening CC(C)=CCC/C(C)=C/CC/C(C)=C/CC/C=C(\C)CC/C=C(\C)CCC=C(C)C returned Pf growth 96h -24% and Pf growth 48h -17%.
`CSc1cccc(NC(=O)/C=C/c2cccc(Cl)c2)c1` gave Pf growth 96h 38%, Giardia FBPA inh -11%, CHX counter 72*, Shiga inhibitor 143*, NS1 function inh -117% and Pf growth 48h 30%.
For CC(C)Oc1ccc(C(=O)/C(=C\c2cccs2)c2nc3ccccc3o2)cc1 the results were Pf growth 96h inconclusive, Giardia FBPA inh 1%, CHX counter 38*, Shiga inhibitor active, NS1 function inh 21% and Pf growth 48h inconclusive.
For COc1ccc(-c2nc(-n3c(C)c(C(C)=O)c(C(C)=O)c3C)sc2C)cc1 the results were Pf growth 96h -1%, CHX counter 8, Shiga inhibitor -8, NS1 function inh -41% and Pf growth 48h inconclusive.
Cc1n[nH]c(=S)n(/N=C/c2cccc([N+](=O)[O-])c2)c1=O was read as Pf growth 96h inconclusive, Giardia FBPA inh inconclusive, CHX counter 0, Shiga inhibitor -12, NS1 function inh -5% and Pf growth 48h 1.7µM*.
For CCOC(=O)C1(Cc2cccc(Cl)c2)CCCN(C(=O)c2occc2C)C1 (stereo not given) the results were Pf growth 96h inconclusive, CHX counter 14, Shiga inhibitor 26, NS1 function inh -111% and Pf growth 48h -23%.
`CN(Cc1ccccc1Cl)C(=O)c1cc2ccccc2o1` gave Pf growth 96h 22%, Giardia FBPA inh -8%, CHX counter 31*, Shiga inhibitor 39*, NS1 function inh -34% and Pf growth 48h 21%.
O=C(CSc1nnc(-c2cc3ccccc3cc2O)n1Cc1ccco1)N1CCc2ccccc2C1 was read as Pf growth 96h 1.7µM*, Giardia FBPA inh -4%, CHX counter -2, Shiga inhibitor -24 and NS1 function inh 0%.
`Cc1c(C(=O)Nc2cccc(S(=O)(=O)N3CCCC3)c2)oc2ccccc12` gave Pf growth 96h 21%, Giardia FBPA inh 0%, CHX counter 2, Shiga inhibitor -6, NS1 function inh inconclusive and Pf growth 48h inconclusive.
CC(SCc1ccc(C(=O)O)o1)c1ccc(C(=O)O)o1 (stereo not given) was read as Pf growth 96h 10%, Giardia FBPA inh -3%, CHX counter -3, Shiga inhibitor -6, NS1 function inh 4% and Pf growth 48h -22%[0.00184 µM].
For COc1ccc(/C=N/NC(=O)NC23CC4CC(CC(C4)C2)C3)c(OC)c1 the results were Pf growth 96h inconclusive, Giardia FBPA inh 12%, CHX counter -5, Shiga inhibitor -6, NS1 function inh -5% and Pf growth 48h 8.3µM*.
O=C1c2oc3ccc(Br)cc3c(=O)c2C(c2cccnc2)N1Cc1ccco1 (stereo not given) was read as Pf growth 96h -9%[5.75 µM], Giardia FBPA inh 4%, CHX counter -5, Shiga inhibitor -31 and NS1 function inh 1%.
`Cc1cc(C)c(NC(=O)C2=CCN(S(=O)(=O)c3ccc(F)cc3)CC2)c(C)c1` gave Pf growth 96h inconclusive, Giardia FBPA inh 3%, CHX counter -6, Shiga inhibitor -15, NS1 function inh 6% and Pf growth 48h 5%.
For O=C(Nc1cccc(-c2cn3ccccc3n2)c1)c1ccccc1 the results were Pf growth 96h 53%, Giardia FBPA inh -7%, CHX counter 34*, Shiga inhibitor 57* and Pf growth 48h inconclusive.
Cc1noc(C)c1-c1cc(NCc2ccccc2)ncn1 was read as Giardia FBPA inh 3%.
N#CCCn1c(=O)c(-c2ccc(F)cc2)nc2cnc(Oc3cccc(Cl)c3)nc21 was read as Giardia FBPA inh 2%.
Screening CO returned Pf growth 96h 4% and Pf growth 48h -2%.
`COc1ccc(S(=O)(=O)N2CCSCC2)cc1C(N)=O` gave Pf growth 96h inconclusive, Giardia FBPA inh 1%, CHX counter -2, Shiga inhibitor -6, NS1 function inh -19% and Pf growth 48h 15%.
CS(=O)(=O)Nc1ccc(C(=O)NCCc2ccccc2)cc1 was read as Giardia FBPA inh 5%, CHX counter 31*, Shiga inhibitor 69*, NS1 function inh -6% and Pf growth 48h 194%.
Screening Cc1ccc(-n2c(C)cc(C(=O)CN3CCOCC3)c2C)cc1 returned Pf growth 96h 47%, Giardia FBPA inh 0%, CHX counter 46*, Shiga inhibitor 85* and Pf growth 48h 42%.
Cc1ccc(CC2C(=O)N(c3ncccn3)C(=O)C2C)cc1 (stereo not given) was read as Pf growth 96h 0.83µM*, Giardia FBPA inh 2%, CHX counter -4, Shiga inhibitor -10 and NS1 function inh 5%.
`O=C(Nc1ccccc1)OCCOc1cccc(Br)c1` gave Pf growth 96h inconclusive, Giardia FBPA inh -4%, CHX counter 2, Shiga inhibitor 8, NS1 function inh -6% and Pf growth 48h 2%.
Screening CCC1=Nc2cc(C(=O)NCC3CCCO3)ccc2Sc2ccc(Br)cc21 (stereo not given) returned Pf growth 96h inconclusive, Giardia FBPA inh -8%, CHX counter -12, Shiga inhibitor -6 and Pf growth 48h 2.9µM*.
CCOC(=O)C1CCCN(C(=O)Cn2ncc3c([nH]c4ccc(C)cc43)c2=O)C1 (stereo not given) was read as Pf growth 96h -13%, Giardia FBPA inh 0%, CHX counter -2, Shiga inhibitor 10, NS1 function inh -4% and Pf growth 48h inconclusive.
